# Data from PubChem BioAssay (NCI).
# This is part of a sample that, as a whole, favours compounds with a hit. Of some 83,000 tested, about 20% had one in any assay.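 Each cell line was grown in a 96-well plate and treated with one concentration of compound for 48 hours. Values below 10 were considered active.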 A number with no mark means an inactive call. Active and inactive are the calls of the source.
# Tests used:
# Assay in all cases: NCI-60 one-dose screen, 48 h (100 = growth as untreated, 0 = no growth, -100 = all killed)
# NCI-H23 lung = conditions: 10 µM unless noted
# NCI-H226 lung = conditions: 10 µM unless noted
# NCI-H322M lung = conditions: 10 µM unless noted
# HOP-62 NSCLC = conditions: 10 µM unless noted
# NCI-H522 lung = conditions: 10 µM
# A549/ATCC NSCLC = conditions: 10 µM unless noted
# 786-0 renal = conditions: 10 µM unless noted
# COLO 205 colon = conditions: 10 µM unless noted
# NCI-H460 lung = conditions: 10 µM unless noted
# HOP-92 NSCLC = conditions: 10 µM
SMILES,growth (NCI-H23 lung),growth (NCI-H226 lung),growth (NCI-H322M lung),growth (HOP-62 NSCLC) [%],growth (NCI-H522 lung),growth (A549/ATCC NSCLC),growth (786-0 renal),growth (COLO 205 colon),growth (NCI-H460 lung),growth (HOP-92 NSCLC)
O=C1c2cc([N+](=O)[O-])ccc2-c2cc(Cl)c(NC(=O)C(F)(F)F)cc21,95.3%,101%,103%,106,113%,108%,108%,95.9%,,
COC(=O)Nc1nc2ccc(C(=O)c3ccccc3N(C)C3COC3)cc2[nH]1,54.4%,49.6%,49.5%,,13.1%,42.4%,34.4%,,13.5%,41.1%
CCOC(=O)c1cc(C(=O)c2ccc(Br)cc2)n2cc(C)cc(C)c12,95.2%,87.2%,96.7%,,77.3%,75.7%,96.3%,,95.9%,77.9%
CCCNC(=O)Oc1ccc(/C(=C(/CC)Cc2ccccc2)c2ccc(OCCN(CC)CC)cc2)cc1,83.8%,87.3%,87.4%,84.2,76.8%,63.6%,80.7%,-49% (active),,
C=C1CCC2C3(C)COC(c4ccccc4)OC3CCC2(C)C1C/C=C1/C(=O)OCC1O (stereo unspecified),87.2%,92.2%,87.3%,117,55.4%,,91%,,,
CCCCCN1CCN(C(CC(=O)c2ccccc2)C(=O)c2ccccc2)CC1 (stereo unspecified),98.8%,103%,101%,101,1.49% (active),101%,102%,55.1%,,83.4%
Cc1ccc(OCCn2ccc(=O)n(CCOc3ccc(Cl)cc3C(=O)c3cc(C)cc(C)c3)c2=O)cc1,54.4%,62.9%,84.1%,,23.3%,41.7%,57.4%,,37.2%,45.9%
Cc1ccc(CC(=O)O)c(C)c1,91.3%,99.8%,108%,99.6,85%,94.5%,105%,113%,,98.5%
CCCCCCN(CCCCCC)CCC(=O)Nc1ccc(S(=O)(=O)c2ccc(NC(=O)CCN(CCCCCC)CCCCCC)cc2)cc1,84.3%,78.6%,75.3%,76.8,,94.1%,90.5%,74.1%,,69.4%
Cc1ccc(C(=O)NN)cc1,101%,109%,127%,104,102%,,106%,115%,,
CCOC(=O)C1CCCN1C(=O)C1(NC(C)=O)CCCC1 (stereo unspecified),100%,104%,91.3%,,107%,101%,102%,105%,98.2%,84.7%
COc1cc2ncnc(-n3ncc4cc(NC(=O)Nc5ccc(Cl)c(C)c5)ccc43)c2cc1OC,95.5%,85.9%,88.7%,,86.9%,99.9%,77.5%,,102%,93.7%
C=CCN(C)C,102%,97.3%,114%,,93.7%,100%,106%,121%,108%,110%
Nc1nc2c(c3ncncc13)C(c1cccc(C(F)(F)F)c1)Cc1ncncc1-2 (stereo unspecified),18.4%,55.6%,39%,,32.9%,39.8%,28.5%,,10%,46%
CCOC(=O)c1c(C)oc2ncnc(Nc3ccc(C(=O)NCCc4ccccc4)cc3)c12,81.8%,63.2%,92.9%,,66.9%,56.6%,74.9%,,83%,61.6%
CCS(=O)(=O)OCCO[C@H]1Cc2cc3ccc(=O)oc3cc2OC1(C)C,105%,98.4%,111%,,89.1%,97.3%,106%,,105%,103%

SMILES,growth (NCI-H23 lung),growth (NCI-H226 lung),growth (NCI-H322M lung),growth (HOP-62 NSCLC) [%],growth (NCI-H522 lung),growth (A549/ATCC NSCLC),growth (786-0 renal),growth (COLO 205 colon),growth (NCI-H460 lung),growth (HOP-92 NSCLC)
Nc1cc(N)c2nc(NCCc3ccc(Cl)c(Cl)c3)cnc2c1,63.8%,61.4%,-3.74% (active),,17.3%,71.1%,37.5%,5.65% (active),71.9%,-54.9% (active)
Cc1c(Cc2ccccc2)c(=O)oc2c(C)c(OCc3n[nH]c(=S)o3)ccc12,57.7%,84.8%,63.8%,,61%,26.9%,68.9%,,3.31% (active),57.8%
O=C(Nc1ccccc1)Nc1ccc(Nc2ncnc3sc4c(c23)CCCC4)cc1,100%,89.9%,106%,,93%,73.9%,110%,,104%,101%
C/C(=N\Nc1ccc(Cl)cn1)c1ccccn1,11.6%,-8.37% (active),9.31% (active),,6.6% (active),6.73% (active),8.74% (active),9.59% (active),0.782% (active),29%
O=c1c(N=Nc2nccs2)c(-c2ccccc2)[nH]n1-c1nc(-c2ccccc2)cs1,36.3%,56.2%,24.5%,,20.9%,36.3%,43.7%,,22.5%,-8.96% (active)
CC1(C)Oc2cc3oc(=O)ccc3cc2C[C@@H]1OCCOS(=O)(=O)c1ccc(C#N)cc1,91.8%,87.8%,105%,,77.8%,92.5%,100%,,93%,91.4%
COc1cc(OC)cc(-c2ccc(-c3ccc(C(=N)N)cc3)s2)c1,-77.5% (active),-67.5% (active),-89.3% (active),,-58.2% (active),-41.5% (active),-60.2% (active),,-88.5% (active),-80.6% (active)
CC(C)OC(=O)[C@H](C)N[P@@](=O)(OC[C@@]1(C)O[C@@H](n2cc(F)c(N)nc2=O)C[C@@H]1O[P@](=O)(N[C@@H](C)C(=O)OC(C)C)Oc1ccccc1)Oc1ccccc1,94.4%,96.4%,102%,,85.6%,92.2%,104%,,28.7%,85.1%
Cc1nnc(/N=C2\NC(=O)/C(=C/C=C/c3ccccc3)S2)s1,55.2%,78%,72.8%,,1.52% (active),39.8%,66.9%,,24.5%,56.9%
O=C1/C(=C\c2cn(-c3nc(N4CCOCC4)nc(N4CCOCC4)n3)c3ccccc23)c2ccccc2N1c1c(Cl)cccc1Cl,79.7%,60.1%,28.2%,,75.3%,68.4%,29.5%,,40.8%,3.38% (active)
N=C(N)c1ccc(-c2ccc(-c3cc(Cl)cc(Cl)c3)s2)cc1,-77.4% (active),-64.7% (active),-84.4% (active),,-41.2% (active),-50.8% (active),-73.3% (active),,-81.1% (active),-77.1% (active)
O=C1Nc2ccccc2/C1=C/c1cn(CC(O)Cn2cc(/C=C3\C(=O)Nc4ccccc43)c3ccccc32)c2ccccc12 (stereo unspecified),-67.3% (active),-74.9% (active),-39.1% (active),,-17.4% (active),-11.6% (active),-70.9% (active),,-65.1% (active),-73.9% (active)
Cc1cc2c(-c3nc4ccccc4[nH]3)c(O)c(O)cc2c(O)c1-c1c(C)cc2c(-c3nc4ccccc4[nH]3)c(O)c(O)cc2c1O,-19.5% (active),-18.2% (active),20.2%,,-36.8% (active),-25.4% (active),-11.1% (active),,-53.7% (active),29.1%
Cc1c(O)c(N=Nc2ccc(C(=O)O)c(O)c2)c2ccccc2c1O,92.3%,104%,105%,,100%,78.9%,104%,119%,96.7%,77.7%
CCCCCSc1ccc2nc(NC(=O)OCCC)sc2c1,25.5%,30.1%,50%,,29.4%,46.4%,31.1%,,13.9%,36.3%
COc1ccc(C2=NN(C(=O)c3cc(-c4ccc(C)cc4)nc4ccccc34)C(c3cc(-c4ccccc4)nn3-c3ccccc3)C2)cc1 (stereo unspecified),90.4%,83.4%,84.6%,,82.9%,89.1%,95.6%,106%,74.5%,86.6%
